From PubChem BioAssay AID492999 (Johns Hopkins Ion Channel Center, 2010)
About 1,100 (65%) of roughly 1,700 compounds were called active.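 How the source made its calls: active means duplicate-averaged calcium response above the buffer-only control mean plus 5 SD of those controls; inactive means the rest.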 So high a share suggests a set chosen from earlier hits. Not all results are given here.

assay: increase of M3R-evoked calcium signal – cell-based, validation screen, HEK293 M3R/RGS4, calcium flux, RGS4 inhibitor project (AID 492999); conditions: HEK293 M3R/RGS4, carbachol calcium Fluo-4 fluorescence, at 10 µM, carbachol added at its EC20; hits give high values, 0 = buffer wells, 100 = carbachol control;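 on calcium response: integrated fluorescence ratio F max minus min over baseline F0; higher response in RGS4-induced cells means RGS4 inhibition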

SMILES | calcium response
COc1cc2c(cc1O)C(SC)=NC(C)(C)C2 | 26.5% (active)
O=C(COC(=O)c1cccc(Br)c1)Nc1cccc2c1C(=O)c1ccccc1C2=O | inactive
Cc1cc(-c2n[nH]c(=S)n2/N=C/C(Br)=C/c2ccccc2)n[nH]1 | 18% (active)
O=C1NC(c2ccc(-c3ccccc3[N+](=O)[O-])o2)C(C(=O)c2ccc(Cl)cc2)C(O)(C(F)(F)F)N1 (configuration not stated) | 18.5% (active)
O=C(/C=C/Sc1ncn[nH]1)c1ccc(Cl)cc1 | 45.5% (active)
C=CCOc1ccc(/C=C2/C(=O)ON=C2C)cc1OCC | 14.5% (active)
Cc1ccc(S/C(=N\S(=O)(=O)c2ccc(Cl)cc2)c2ccccc2)cc1 | inactive
C=C(C)C(=O)O[C@H]1C/C(C)=C\C(=O)/C=C(\C)[C@H](O)[C@@H]2OC(=O)C(=C)[C@@H]21 | 26.5% (active)
Oc1ccc(-c2[nH]ncc2-c2nc3ccccc3s2)c(O)c1 | 12% (active)
Cc1ccc(Nc2nc(N)nc(CN3CCN(Cc4ccccc4)CC3)n2)cc1Cl | inactive
Cc1cc(C)nc(S/C=C/C(=O)c2ccccc2)n1 | 19.5% (active)
COc1ccc(NCc2nnc(SCc3ccccc3)n2-c2ccc(OC)cc2)cc1 | inactive
C[C@H](NC(=O)c1nc[nH]c1C(=O)NCC(=O)OC(C)(C)C)c1ccccc1 | 13% (active)
C=CCSc1nc2c(c(=O)[nH]1)C(C(C)C)C(C#N)=C(N)O2 (configuration not stated) | 26% (active)
O=[N+]([O-])/C=C/c1ccc2c(ccn2Cc2ccccc2)c1 | 56.5% (active)
COc1cc(/C=C2/SC(=S)N(Cc3ccccc3)C2=O)cc(OC)c1O | inactive
O=S(=O)(Nc1nccs1)c1ccc2c(c1)OCCO2 | inactive
O=C(/C=C/c1ccc(Cl)c([N+](=O)[O-])c1)c1cccnc1 | 9% (active)
Nc1cccc(-c2cc(-c3ccccc3)nc(-c3cccc(N)c3)n2)c1 | 13.5% (active)
COC(=O)C1CCN(C(=O)c2cc(=O)[nH]c3ccccc23)CC1 | inactive
CNCC(O)c1ccc(O)c(O)c1 (configuration not stated) | 21.5% (active)
CNc1nc(Nc2ccc(C)c(Cl)c2)nc(N)c1[N+](=O)[O-] | 6% (active)
Nc1ccccc1SC(C[N+](=O)[O-])c1ccccc1 (configuration not stated) | 38.5% (active)
COc1cc(Br)cc(/C=N/c2ncn[nH]2)c1O | 8% (active)
CCc1ccc2oc(-c3ccc(N)cc3)nc2c1 | 17% (active)
Cc1nc(Nc2ccc(S(=O)(=O)N3CCCC3)cc2)c2nnn(Cc3ccccc3)c2n1 | inactive

SMILES | calcium response
CCc1ccc(C2C(C#N)=C(N)N(N3CCOCC3)C3=C2C(=O)CC(C)(C)C3)s1 (configuration not stated) | inactive
Cc1nn2c(=O)cc(COC(=O)c3ccc(NC(=O)C(C)(C)C)cc3)nc2s1 | inactive
O=C(O)c1ccc2c(=O)n3c(nc2c1)/C(=C/c1ccc(Cl)c([N+](=O)[O-])c1)CC3 | inactive
C#CCOc1ccc(/C=C2/C(=O)NN(c3ccccc3)C2=O)cc1OC | 9% (active)
CCC(c1nnnn1Cc1ccco1)N(Cc1cc2cc(OC)ccc2[nH]c1=O)C1CCCCC1 (configuration not stated) | inactive
O=C(/C=C/c1ccc(Cl)c([N+](=O)[O-])c1)c1ccc(O)cc1 | 22% (active)
Cc1ccc(C)c(Cn2nnc3c(=O)[nH]c(C(=O)Nc4ccc(F)cc4)nc32)c1 | 56.5% (active)
O=C(O)C(c1ccccc1)N1C(=O)/C(=C\c2ccc(-c3cccc(Cl)c3)o2)SC1=S (configuration not stated) | 13.5% (active)
Cc1ccc(Sc2cc(N3CCOCC3)nc(-c3ccccc3)n2)cc1 | 28% (active)
Oc1ccc(/C=N/Nc2ccc(C(F)(F)F)cn2)cc1O | 16.5% (active)
O=C(O)c1ccc2c(c1)C(=O)N(c1ccc(/C=C/C(=O)c3ccccc3)cc1)C2=O | 93% (active)
CS(=O)(=O)N(CC(O)Cn1c2ccccc2c2ccccc21)c1cccc2ccccc12 (configuration not stated) | 14.5% (active)
COC(=O)Cn1cc(/C=C/[N+](=O)[O-])c2ccccc21 | 33.5% (active)
Cc1nn(C(C)C(=O)N2CCOCC2)c(=O)c2nn(-c3ccccc3)c(C)c12 (configuration not stated) | inactive
Cc1c(NC(=O)c2coc(=O)c(Br)c2)c(=O)n(-c2ccccc2)n1C | 24.5% (active)
O=[N+]([O-])c1c(NCCO)cc(Sc2nc3ccccc3s2)c2nonc12 | inactive
COc1ccc(OC)c(S(=O)(=O)N2CCCC(C(=O)N3CCC(C(N)=O)CC3)C2)c1 (configuration not stated) | inactive
CCOC(=O)C1CCN(C(c2cc3cc(C)cc(C)c3[nH]c2=O)c2nnnn2C2CCCCC2)CC1 (configuration not stated) | 18% (active)
COc1cc(/C=C2/C(=O)NN(c3cccc(Cl)c3)C2=O)cc(Br)c1O | 30.5% (active)
Cc1ccc(/C=C2\CCn3c2nc2cc(C(=O)O)ccc2c3=O)c(C)c1 | 52% (active)
O=C1c2ccccc2NC(c2ccc(-c3cccc(Cl)c3)o2)N1O (configuration not stated) | 24.5% (active)
c1ccc(C[C@H]2CNCCN2CCC23CC4CC(CC(C4)C2)C3)cc1 | 26.5% (active)
CCOc1ccc(NC(=O)C/C(C)=N/NC(=O)Cc2cccs2)cc1 | inactive
Cn1c(-c2ccco2)nc2cc3ccccc3cc21 | inactive
O=C(NCCCc1ccccc1)C1CCC(CNc2c(N3CCCCC3)c(=O)c2=O)CC1 (configuration not stated) | inactive
Cc1ccc(NC(=O)c2c(NC(=O)CCC(=O)O)sc3c2CCCCC3)cc1 | inactive
